Measurements published in the supplement of paper PMC11001985.

compound: C#CCNC(=O)CCSSCCC(=O)NCCc1ccc(C=O)c(C=O)c1; experiment: lysine labeling ratio R10:1 (500 µM / 50 µM probe), SILAC-ABPP in living cells; higher = lower intrinsic lysine reactivity toward the probe, active = 2 or less; settings: HeLa; probe concentrations 500 vs 50 µM
Procedure, shortened: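 SILAC light and heavy living HeLa cells in PBS at room temperature were labelled with 50 µM or 500 µM of an alkyne-tagged, disulfide-linked lysine probe, with forward and reverse label swaps. Mixed lysates were clicked to biotin-azide, trypsin-digested, captured on neutravidin, DTT-released, alkylated and analysed by LC-MS/MS on a TIMS-TOF Pro. R is the filtered median high-probe/low-probe MS1 peptide ratio per lysine, then the median across forward and reverse replicates. Ratios are capped at 20.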

Sequence of UniProt P08727 (P08727 whole entry): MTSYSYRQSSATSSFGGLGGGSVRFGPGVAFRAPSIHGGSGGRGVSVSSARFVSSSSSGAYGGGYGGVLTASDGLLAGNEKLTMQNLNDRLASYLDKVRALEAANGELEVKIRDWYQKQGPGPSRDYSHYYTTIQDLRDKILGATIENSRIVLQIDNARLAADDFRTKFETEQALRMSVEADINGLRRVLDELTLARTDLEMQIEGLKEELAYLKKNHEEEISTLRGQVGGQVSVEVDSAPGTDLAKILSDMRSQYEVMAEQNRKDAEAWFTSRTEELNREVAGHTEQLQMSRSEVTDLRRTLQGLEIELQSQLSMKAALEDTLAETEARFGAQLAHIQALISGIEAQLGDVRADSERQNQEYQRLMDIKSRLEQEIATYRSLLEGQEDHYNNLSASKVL
Sequence of UniProt P20645 (P20645 whole entry): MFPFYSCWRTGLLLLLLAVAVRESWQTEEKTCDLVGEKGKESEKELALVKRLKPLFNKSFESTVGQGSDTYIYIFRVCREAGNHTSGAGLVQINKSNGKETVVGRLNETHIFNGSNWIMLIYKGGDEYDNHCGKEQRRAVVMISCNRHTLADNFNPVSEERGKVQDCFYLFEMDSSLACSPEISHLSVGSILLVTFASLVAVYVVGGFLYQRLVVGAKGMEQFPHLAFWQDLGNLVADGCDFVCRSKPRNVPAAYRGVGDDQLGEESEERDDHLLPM
Sequence of UniProt Q9NQC3 (Q9NQC3 whole entry): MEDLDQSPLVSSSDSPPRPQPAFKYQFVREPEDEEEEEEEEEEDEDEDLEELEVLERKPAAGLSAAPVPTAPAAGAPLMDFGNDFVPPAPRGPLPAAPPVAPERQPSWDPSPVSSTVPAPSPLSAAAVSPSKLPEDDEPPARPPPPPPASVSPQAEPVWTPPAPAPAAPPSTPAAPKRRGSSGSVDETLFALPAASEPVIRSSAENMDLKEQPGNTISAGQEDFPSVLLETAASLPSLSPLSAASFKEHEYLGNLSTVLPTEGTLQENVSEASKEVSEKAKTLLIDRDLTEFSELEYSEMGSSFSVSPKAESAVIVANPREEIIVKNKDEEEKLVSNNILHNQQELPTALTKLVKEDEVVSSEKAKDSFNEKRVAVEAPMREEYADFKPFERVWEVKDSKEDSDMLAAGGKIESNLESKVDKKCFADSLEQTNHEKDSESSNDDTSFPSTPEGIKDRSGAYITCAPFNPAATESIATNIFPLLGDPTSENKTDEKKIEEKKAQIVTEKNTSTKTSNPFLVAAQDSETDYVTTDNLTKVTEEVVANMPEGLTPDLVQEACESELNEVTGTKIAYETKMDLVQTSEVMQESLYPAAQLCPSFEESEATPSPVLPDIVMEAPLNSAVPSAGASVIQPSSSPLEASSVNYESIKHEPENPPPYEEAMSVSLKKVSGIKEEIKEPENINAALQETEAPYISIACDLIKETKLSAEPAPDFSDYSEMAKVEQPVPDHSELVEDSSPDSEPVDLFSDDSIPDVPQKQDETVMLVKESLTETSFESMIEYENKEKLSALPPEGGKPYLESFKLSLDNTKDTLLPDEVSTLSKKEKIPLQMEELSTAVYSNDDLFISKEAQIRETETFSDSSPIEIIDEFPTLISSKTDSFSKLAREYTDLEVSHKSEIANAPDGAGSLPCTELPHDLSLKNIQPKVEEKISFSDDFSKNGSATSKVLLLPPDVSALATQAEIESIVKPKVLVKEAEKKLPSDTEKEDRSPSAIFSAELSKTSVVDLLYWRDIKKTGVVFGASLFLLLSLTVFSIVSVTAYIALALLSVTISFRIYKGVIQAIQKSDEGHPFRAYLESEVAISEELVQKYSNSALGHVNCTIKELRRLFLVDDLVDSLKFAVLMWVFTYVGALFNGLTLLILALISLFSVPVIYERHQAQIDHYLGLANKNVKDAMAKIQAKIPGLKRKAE
Sequence of UniProt Q07065 (Q07065 whole entry): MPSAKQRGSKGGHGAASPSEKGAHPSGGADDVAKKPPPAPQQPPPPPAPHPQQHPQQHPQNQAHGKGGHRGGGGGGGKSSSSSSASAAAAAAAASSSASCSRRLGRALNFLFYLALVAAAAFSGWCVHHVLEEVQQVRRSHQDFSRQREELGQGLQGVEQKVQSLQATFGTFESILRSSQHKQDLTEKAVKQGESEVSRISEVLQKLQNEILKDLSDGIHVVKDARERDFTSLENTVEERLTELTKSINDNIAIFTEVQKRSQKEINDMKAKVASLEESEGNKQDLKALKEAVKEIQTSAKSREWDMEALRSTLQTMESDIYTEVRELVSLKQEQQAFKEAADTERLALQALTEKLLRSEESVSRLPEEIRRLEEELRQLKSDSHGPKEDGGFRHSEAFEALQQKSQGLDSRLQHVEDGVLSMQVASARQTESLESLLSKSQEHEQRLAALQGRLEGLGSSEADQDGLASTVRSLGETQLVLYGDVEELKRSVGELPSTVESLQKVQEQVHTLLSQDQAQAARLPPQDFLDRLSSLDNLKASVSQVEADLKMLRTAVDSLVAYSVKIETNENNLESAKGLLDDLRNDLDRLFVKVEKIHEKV
Sequence of UniProt P43007 (P43007 whole entry): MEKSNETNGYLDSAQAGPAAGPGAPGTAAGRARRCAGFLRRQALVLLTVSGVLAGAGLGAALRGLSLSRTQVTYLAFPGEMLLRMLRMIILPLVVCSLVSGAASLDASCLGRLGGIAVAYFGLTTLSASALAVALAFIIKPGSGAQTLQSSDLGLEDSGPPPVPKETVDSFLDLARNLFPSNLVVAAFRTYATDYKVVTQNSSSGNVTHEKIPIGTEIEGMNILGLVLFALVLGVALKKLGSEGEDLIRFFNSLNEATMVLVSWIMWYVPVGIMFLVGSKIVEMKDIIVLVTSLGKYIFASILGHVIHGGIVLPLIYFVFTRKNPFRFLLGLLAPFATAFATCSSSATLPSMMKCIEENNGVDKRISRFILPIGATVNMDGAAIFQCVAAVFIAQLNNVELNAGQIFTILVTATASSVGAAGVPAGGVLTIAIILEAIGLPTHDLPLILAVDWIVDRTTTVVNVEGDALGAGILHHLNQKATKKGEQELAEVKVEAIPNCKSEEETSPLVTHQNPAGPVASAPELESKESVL
Sequence of UniProt Q9NZV1 (Q9NZV1 whole entry): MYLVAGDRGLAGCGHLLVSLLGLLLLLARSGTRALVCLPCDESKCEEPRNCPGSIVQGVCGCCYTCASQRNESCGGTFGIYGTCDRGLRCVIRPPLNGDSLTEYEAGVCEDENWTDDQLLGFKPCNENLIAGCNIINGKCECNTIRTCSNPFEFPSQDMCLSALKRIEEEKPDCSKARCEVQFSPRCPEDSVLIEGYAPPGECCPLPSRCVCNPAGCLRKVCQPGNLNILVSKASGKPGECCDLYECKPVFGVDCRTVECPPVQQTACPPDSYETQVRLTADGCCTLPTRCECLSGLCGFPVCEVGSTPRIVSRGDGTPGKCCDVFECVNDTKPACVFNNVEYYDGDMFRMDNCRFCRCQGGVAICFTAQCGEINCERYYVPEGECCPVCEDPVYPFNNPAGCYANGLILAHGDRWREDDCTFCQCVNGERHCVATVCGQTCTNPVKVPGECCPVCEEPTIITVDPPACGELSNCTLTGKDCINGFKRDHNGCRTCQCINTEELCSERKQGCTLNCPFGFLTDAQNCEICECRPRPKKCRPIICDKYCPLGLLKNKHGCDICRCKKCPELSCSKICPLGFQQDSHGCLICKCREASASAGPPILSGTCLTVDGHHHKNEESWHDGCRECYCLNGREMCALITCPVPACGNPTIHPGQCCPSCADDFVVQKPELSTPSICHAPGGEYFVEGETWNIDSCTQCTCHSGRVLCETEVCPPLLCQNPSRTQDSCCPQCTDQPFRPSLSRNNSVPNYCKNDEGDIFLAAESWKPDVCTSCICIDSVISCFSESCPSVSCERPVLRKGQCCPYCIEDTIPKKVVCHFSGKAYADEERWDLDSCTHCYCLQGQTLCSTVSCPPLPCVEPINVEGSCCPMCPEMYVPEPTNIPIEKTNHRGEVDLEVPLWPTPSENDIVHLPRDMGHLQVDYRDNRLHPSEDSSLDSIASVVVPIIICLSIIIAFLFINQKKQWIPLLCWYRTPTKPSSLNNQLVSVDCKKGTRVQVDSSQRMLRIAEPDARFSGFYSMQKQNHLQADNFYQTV
Sequence of UniProt Q99460 (Q99460 whole entry): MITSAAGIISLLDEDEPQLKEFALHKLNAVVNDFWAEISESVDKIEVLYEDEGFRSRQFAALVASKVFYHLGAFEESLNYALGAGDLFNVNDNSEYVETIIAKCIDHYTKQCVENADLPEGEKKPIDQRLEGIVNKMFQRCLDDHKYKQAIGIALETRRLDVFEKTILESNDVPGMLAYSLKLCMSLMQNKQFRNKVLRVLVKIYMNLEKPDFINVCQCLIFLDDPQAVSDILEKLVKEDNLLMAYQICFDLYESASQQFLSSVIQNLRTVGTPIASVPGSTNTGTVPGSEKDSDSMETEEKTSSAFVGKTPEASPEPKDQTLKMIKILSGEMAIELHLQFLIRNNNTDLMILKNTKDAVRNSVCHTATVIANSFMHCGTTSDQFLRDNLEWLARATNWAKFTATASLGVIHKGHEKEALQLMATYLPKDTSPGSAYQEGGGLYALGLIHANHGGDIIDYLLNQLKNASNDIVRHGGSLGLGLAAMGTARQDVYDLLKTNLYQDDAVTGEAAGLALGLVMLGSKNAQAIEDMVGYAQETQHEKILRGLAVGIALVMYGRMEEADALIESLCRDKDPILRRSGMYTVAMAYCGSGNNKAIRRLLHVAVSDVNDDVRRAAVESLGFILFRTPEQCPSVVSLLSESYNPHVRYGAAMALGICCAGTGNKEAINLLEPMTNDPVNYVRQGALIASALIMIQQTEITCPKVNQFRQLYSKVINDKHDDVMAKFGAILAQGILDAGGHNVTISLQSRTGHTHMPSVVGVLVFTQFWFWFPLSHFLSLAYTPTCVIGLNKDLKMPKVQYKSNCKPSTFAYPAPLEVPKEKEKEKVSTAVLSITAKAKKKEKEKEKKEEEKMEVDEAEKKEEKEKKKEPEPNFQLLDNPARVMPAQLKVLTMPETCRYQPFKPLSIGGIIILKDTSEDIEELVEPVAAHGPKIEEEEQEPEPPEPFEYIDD

Lysine labeling ratio R10:1, inactive:
LAMC1 (lysine site: K1093) (UniProt P11047) 2.13, CACYBP (lysine site: K19) (UniProt Q9HB71) 7.06, MYH9 (lysine site: K1638) (UniProt P35579) 3.09, UniProt Q8WXI7 (lysine site: K13714) 7.68, DDX5 (lysine site: K264) (UniProt P17844) 7.01, CRIM1 (lysine site: K176) (UniProt Q9NZV1) 2.01, PTGFRN (lysine site: K576) (UniProt Q9P2B2) 2.67, RPS3A (lysine site: K46) (UniProt P61247) 3.87, NUCB1 (lysine site: K205) (UniProt Q02818) 4.75, HSPA9 (lysine site: K625) (UniProt P38646) 3.75, UniProt P54851 (lysine site: K129) 4.76, ITGA3 (lysine site: K100) (UniProt P26006) 2.42, ATAD3B (lysine site: K46) (UniProt Q5T9A4) 3.54, CD9 (lysine site: K131) (UniProt P21926) 7.57, UniProt P62249 (lysine site: K73) 3.59, ACSL3 (lysine site: K397) (UniProt O95573) 3.08, SPTBN1 (lysine site: K932) (UniProt Q01082) 3.29, PTPRS (lysine site: K1001) (UniProt Q13332) 4.13, CKAP4 (lysine site: K388) (UniProt Q07065) 2.6, EPHA2 (lysine site: K162) (UniProt P29317) 5.99, UniProt P08727 (lysine site: K168) 4.76, UniProt P08727 (lysine site: K265) 3.48, FLNB (lysine site: K1425) (UniProt O75369) 3.67

Lysine labeling ratio R10:1, active:
PIEZO1 (lysine site: K2372) (UniProt Q92508) 1.09, TLN1 (lysine site: K1221) (UniProt Q9Y490) 1.89, UniProt P26639 (lysine site: K549) 0.996, SLC1A4 (lysine site: K239) (UniProt P43007) 1.94, CAPZB (lysine site: K57) (UniProt P47756) 1.35, PLXND1 (lysine site: K1182) (UniProt Q9Y4D7) 0.824, PSMD1 (lysine site: K890) (UniProt Q99460) 1.11, MET (lysine site: K599) (UniProt P08581) 1.67, EGFR (lysine site: K489) (UniProt P00533) 1.31, FOLR1 (lysine site: K44) (UniProt P15328) 1.8, TXLNA (lysine site: K240) (UniProt P40222) 1.67, PLXNB2 (lysine site: K322) (UniProt O15031) 0.663, UniProt Q15303 (lysine site: K109) 1.9, SPTAN1 (lysine site: K803) (UniProt Q13813) 1.86, M6PR (lysine site: K99) (UniProt P20645) 1.86, RTN4 (lysine site: K1104) (UniProt Q9NQC3) 1.32, AHNAK (lysine site: K326) (UniProt Q09666) 1.7
